The values that follow come from the supplement of paper PMC10849652.

About 7,900 targets were measured; listed, in parts, are those with a hit and a random draw of the rest. About 0.6% of all pairs of compound and target were hits. Values without a mark were called inactive.

Chain of UniProt P49748 (P49748 whole entry, looked up): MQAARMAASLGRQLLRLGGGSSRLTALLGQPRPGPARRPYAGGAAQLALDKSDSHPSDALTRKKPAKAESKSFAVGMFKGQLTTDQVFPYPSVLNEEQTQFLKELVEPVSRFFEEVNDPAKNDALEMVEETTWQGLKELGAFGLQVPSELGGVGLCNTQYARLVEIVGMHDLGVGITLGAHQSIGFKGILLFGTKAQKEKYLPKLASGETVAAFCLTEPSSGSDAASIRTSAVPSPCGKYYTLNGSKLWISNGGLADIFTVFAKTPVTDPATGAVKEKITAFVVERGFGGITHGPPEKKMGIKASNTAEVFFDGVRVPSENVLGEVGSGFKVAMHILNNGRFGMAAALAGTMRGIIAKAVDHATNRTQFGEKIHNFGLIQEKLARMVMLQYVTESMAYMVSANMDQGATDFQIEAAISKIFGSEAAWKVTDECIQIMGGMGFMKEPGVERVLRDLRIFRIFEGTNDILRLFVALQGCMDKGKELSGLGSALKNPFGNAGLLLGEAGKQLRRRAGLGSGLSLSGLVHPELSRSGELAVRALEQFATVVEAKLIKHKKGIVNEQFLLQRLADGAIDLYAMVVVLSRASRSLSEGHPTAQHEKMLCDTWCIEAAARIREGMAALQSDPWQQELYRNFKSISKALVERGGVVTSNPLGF
Chain of UniProt Q9UEY8 (Q9UEY8 whole entry, looked up): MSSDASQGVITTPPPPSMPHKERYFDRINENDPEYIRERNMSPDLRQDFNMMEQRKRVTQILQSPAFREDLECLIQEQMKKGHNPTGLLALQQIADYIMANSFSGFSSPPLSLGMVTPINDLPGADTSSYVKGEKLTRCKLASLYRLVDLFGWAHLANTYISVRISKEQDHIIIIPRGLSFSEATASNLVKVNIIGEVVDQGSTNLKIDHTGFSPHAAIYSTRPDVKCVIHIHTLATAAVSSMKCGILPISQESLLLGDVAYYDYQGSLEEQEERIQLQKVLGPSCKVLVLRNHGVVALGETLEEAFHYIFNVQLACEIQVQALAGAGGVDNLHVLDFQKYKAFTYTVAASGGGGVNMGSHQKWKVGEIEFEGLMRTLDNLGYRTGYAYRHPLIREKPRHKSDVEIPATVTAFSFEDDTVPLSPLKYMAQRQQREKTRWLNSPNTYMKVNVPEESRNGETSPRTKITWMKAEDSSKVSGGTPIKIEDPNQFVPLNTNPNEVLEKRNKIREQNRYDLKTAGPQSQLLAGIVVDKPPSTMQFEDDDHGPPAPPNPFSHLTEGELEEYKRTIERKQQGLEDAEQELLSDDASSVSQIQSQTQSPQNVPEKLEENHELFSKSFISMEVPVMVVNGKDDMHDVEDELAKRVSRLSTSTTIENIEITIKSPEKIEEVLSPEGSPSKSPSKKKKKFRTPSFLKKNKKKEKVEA
Chain of UniProt Q8N6H7 (Q8N6H7 whole entry, looked up): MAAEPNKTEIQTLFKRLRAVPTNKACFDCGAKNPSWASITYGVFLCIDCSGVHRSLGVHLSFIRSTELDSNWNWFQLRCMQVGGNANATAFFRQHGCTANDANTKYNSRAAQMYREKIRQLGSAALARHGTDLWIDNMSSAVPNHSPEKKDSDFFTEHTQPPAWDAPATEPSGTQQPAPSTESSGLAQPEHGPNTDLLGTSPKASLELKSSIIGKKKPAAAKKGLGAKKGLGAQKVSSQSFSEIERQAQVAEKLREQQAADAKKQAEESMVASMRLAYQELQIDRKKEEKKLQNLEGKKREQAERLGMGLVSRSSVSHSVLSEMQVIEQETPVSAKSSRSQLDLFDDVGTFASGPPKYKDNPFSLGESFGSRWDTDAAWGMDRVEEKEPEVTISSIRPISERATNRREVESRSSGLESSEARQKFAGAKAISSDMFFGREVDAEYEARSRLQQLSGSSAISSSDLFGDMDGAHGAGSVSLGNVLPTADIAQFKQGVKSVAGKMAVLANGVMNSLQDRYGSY
Chain of UniProt Q9BTE6 (Q9BTE6 whole entry, looked up): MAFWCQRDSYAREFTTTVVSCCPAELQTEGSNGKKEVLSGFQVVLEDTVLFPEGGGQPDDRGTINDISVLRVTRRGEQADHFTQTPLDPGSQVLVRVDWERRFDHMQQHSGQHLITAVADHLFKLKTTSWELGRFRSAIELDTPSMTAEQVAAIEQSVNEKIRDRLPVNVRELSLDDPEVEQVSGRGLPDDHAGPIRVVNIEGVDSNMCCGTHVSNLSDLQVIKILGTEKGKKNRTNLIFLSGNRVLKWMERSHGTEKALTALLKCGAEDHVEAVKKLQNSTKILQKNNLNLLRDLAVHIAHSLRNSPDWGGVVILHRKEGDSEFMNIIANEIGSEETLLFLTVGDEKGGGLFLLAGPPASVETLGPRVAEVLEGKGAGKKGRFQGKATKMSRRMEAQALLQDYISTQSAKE
Chain of UniProt Q9P287 (Q9P287 whole entry, looked up): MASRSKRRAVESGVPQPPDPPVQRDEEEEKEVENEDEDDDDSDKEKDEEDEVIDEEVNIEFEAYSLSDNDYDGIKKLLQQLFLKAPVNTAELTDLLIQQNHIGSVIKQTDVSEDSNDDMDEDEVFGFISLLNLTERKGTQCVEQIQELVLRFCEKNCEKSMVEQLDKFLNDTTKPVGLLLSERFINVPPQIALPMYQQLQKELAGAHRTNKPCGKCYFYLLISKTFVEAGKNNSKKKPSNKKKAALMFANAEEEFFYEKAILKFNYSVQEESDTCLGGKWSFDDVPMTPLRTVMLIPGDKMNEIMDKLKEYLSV
Chain of UniProt P53680 (P53680 whole entry, looked up): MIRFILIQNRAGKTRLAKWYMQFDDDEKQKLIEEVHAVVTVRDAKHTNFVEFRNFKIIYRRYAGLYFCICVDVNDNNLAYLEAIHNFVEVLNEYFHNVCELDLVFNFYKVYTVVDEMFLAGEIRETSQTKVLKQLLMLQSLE
Chain of UniProt Q9NSY1 (Q9NSY1 whole entry, looked up): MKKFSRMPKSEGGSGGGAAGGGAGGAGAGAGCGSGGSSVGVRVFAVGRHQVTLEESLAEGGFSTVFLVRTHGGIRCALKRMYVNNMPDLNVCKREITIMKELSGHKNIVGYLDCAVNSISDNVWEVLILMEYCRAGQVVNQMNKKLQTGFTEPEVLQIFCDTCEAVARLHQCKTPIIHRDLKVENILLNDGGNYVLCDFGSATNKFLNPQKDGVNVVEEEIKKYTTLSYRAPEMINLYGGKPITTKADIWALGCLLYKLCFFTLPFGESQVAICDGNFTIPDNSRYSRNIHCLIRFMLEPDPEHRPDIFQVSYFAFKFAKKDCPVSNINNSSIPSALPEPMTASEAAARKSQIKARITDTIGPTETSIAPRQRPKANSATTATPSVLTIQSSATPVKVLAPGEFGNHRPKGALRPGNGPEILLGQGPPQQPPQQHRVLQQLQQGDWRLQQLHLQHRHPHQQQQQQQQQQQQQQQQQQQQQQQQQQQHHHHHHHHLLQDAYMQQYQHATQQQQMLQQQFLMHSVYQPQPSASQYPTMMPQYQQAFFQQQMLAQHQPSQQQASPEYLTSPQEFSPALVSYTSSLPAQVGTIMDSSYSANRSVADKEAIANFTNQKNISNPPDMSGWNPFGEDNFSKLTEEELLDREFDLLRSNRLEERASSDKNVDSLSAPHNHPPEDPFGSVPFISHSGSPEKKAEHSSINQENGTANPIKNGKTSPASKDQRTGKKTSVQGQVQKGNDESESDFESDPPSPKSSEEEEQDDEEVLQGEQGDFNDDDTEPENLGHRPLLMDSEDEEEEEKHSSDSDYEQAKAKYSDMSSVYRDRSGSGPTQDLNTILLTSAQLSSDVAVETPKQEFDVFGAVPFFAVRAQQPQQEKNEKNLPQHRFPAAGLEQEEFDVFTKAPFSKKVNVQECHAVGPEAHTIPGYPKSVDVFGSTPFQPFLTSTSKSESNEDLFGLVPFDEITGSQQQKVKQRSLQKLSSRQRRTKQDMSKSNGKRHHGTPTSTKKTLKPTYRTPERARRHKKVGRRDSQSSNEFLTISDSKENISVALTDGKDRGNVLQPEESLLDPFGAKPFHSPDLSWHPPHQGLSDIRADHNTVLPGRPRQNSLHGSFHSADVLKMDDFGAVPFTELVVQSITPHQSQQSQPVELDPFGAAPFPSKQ
Chain of UniProt O95433 (O95433 whole entry, looked up): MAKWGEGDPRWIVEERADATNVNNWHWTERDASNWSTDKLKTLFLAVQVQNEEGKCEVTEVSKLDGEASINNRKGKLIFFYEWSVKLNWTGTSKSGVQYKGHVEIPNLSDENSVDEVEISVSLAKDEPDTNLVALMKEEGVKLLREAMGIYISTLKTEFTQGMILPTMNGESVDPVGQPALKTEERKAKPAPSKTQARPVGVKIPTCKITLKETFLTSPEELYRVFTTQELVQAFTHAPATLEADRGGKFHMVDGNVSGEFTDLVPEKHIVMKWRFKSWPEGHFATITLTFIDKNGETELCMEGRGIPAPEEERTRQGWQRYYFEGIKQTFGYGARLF
Chain of UniProt Q92560 (Q92560 whole entry, looked up): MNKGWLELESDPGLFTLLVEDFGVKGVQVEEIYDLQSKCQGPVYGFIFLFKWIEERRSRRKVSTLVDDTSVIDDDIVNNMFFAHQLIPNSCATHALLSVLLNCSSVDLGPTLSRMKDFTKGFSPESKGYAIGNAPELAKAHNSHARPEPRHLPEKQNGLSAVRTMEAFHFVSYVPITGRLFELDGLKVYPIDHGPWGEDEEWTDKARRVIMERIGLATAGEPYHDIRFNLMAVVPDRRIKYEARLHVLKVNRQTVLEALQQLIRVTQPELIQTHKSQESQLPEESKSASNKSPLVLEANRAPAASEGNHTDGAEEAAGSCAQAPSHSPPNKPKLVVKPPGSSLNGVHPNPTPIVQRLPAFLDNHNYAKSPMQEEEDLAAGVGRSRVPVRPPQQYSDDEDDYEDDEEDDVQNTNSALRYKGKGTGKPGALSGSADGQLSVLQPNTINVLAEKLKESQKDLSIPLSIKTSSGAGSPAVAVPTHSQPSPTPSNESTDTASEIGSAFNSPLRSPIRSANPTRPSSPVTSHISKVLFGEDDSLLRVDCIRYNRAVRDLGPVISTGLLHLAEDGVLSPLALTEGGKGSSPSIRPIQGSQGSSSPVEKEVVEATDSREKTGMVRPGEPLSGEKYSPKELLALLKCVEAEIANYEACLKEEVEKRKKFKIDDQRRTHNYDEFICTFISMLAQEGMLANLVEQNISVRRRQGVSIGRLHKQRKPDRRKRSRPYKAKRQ

Compound in this test: c1cn2cc(-c3ccc4cn[nH]c4c3)nc(Nc3ccc(N4CCOCC4)cc3)c2n1 [entospletinib]
In words: log2 fold change, soluble protein after heating vs DMSO (PISA); higher = thermal stabilisation; K562 cells, 10 uM, 30 min; active = over 0.2 and 3.5 SD of the protein, either way, in both replicates (recomputed). Summed up:
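Thermal stability values are relative to control samples and come from duplicates. They are expressed as log2 fold changes. For measurement, K562 cells (2×10^6 cells/mL) received 10 μM compound for 30 min, and aliquots were heated for 3 min over 48°C-58°C, pooled, and extracted at 4°C in PBS with 0.5% NP-40. Soluble protein, the supernatant after 21,000xg for 90 min, was quantified by TMTpro 16plex LC-MS/MS with equalised channel sums.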
AGPAT5 (UniProt Q9NUQ2): the log2 fold change was 0.114.

As to ACIN1 (UniProt Q9UKV3), the log2 fold change is -0.008.

Consider ATP11A (UniProt P98196), for which the log2 fold change is 0.158.

For BRAP (UniProt Q7Z569), the log2 fold change is 0.002.

For the target BAP1 (UniProt Q92560), the log2 fold change was -0.062.

In the case of AP2S1 (UniProt P53680), the log2 fold change was 0.028.

Turning to ACSL5 isoform 3 (UniProt Q9ULC5), the log2 fold change is -0.021.

As to ATP1B3 (UniProt P54709), the log2 fold change was -0.031.

For ADD3 (UniProt Q9UEY8), the log2 fold change was 0.046.

Consider APLP2 (UniProt Q06481), for which the log2 fold change is -0.009.

For ALDH9A1 isoform 3 (UniProt P49189), the log2 fold change was -0.017.

As to ARRDC1 (UniProt Q8N5I2), the log2 fold change is -0.014.

For ARFGEF1 (UniProt Q9Y6D6), the log2 fold change was -0.009.

As to AHCYL1 (UniProt O43865), the log2 fold change is 0.072.

Turning to ATXN7L3 isoform 2 (UniProt Q14CW9), the log2 fold change is 0.494.

For the target ARAF (UniProt P10398), the log2 fold change was -0.003.

With BMP2K (UniProt Q9NSY1), the log2 fold change is 0.157.

Consider ARL1 (UniProt P40616), for which the log2 fold change was -0.139.

On to B4GALNT1 (UniProt Q00973), for which the log2 fold change is 0.074.

On to AMD1 (UniProt P17707), for which the log2 fold change is 0.045.

As for BCCIP (UniProt Q9P287), the log2 fold change is -0.036.

ABCA3 (UniProt Q99758): the log2 fold change was 0.141.

With ACP2 (UniProt P11117), the log2 fold change was -0.004.

Turning to AHSA1 (UniProt O95433), the log2 fold change is -0.017.

As to ARFGAP2 (UniProt Q8N6H7), the log2 fold change is 0.007.

Consider ATIC (UniProt P31939), for which the log2 fold change is 0.045.

In the case of BRAF (UniProt P15056), the log2 fold change was 0.035.

Take ALG14 (UniProt Q96F25): the log2 fold change is -0.063.

As to ACADVL isoform 3 (UniProt P49748), the log2 fold change was 0.002.

As to AARSD1 (UniProt Q9BTE6), the log2 fold change is -0.371.

For the target ATP13A2 (UniProt Q9NQ11), the log2 fold change is -0.115.

For the target ACAP2 (UniProt Q15057), the log2 fold change was -0.073.

Turning to AARS2 (UniProt Q5JTZ9), the log2 fold change was -0.082.

On to ASH2L (UniProt Q9UBL3), for which the log2 fold change was -0.02.

Regarding BTAF1 (UniProt O14981), the log2 fold change was -0.005.

AGRN (UniProt O00468): the log2 fold change is 0.018.

AIFM2 (UniProt Q9BRQ8): the log2 fold change was 0.01.

With AKR1C3 (UniProt P42330), the log2 fold change was -0.011.
